For 97 molecules, inhibition results are on record in PubChem BioAssay AID2013 (Sanford-Burnham Center for Chemical Genomics, 2009).

In all, about 290,000 compounds went through this assay and about 370 (0.13%) were called active. For the sample, actives were picked, then their nearest neighbours and some compounds at random. Measured potencies and affinities stand elsewhere. Unmarked numbers belong to inactive results.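 How the source made its calls: active means spots per cell inhibited over 60%, with over 100 cells counted and total cytoplasm intensity under 500,000; inconclusive means wells with under 100 cells, flagged as likely toxic; inactive means the rest.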

In the test the target is G-protein coupled receptor 55 (Homo sapiens) (UniProt Q9Y2T6). The test can be described thus: inhibition of LPI-stimulated GPR55 beta-arrestin translocation – imaging, U2OS, beta-arrestin-GFP, LPI agonist, primary screen (AID 2013).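 Further: U2OS cells stably carrying GPR55 and arrestin-GFP stimulated by 5 µM LPI near EC80; imaged beta-arrestin-GFP aggregate spots per cell after agonist stimulation; plate controls were LPI-stimulated DMSO wells for no effect and DMSO wells without LPI for full effect.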 Conditions: LPI antagonism, at 10 µM, hits give high values.
Chain of G-protein coupled receptor 55 (Homo sapiens) (Q9Y2T6 whole entry, looked up): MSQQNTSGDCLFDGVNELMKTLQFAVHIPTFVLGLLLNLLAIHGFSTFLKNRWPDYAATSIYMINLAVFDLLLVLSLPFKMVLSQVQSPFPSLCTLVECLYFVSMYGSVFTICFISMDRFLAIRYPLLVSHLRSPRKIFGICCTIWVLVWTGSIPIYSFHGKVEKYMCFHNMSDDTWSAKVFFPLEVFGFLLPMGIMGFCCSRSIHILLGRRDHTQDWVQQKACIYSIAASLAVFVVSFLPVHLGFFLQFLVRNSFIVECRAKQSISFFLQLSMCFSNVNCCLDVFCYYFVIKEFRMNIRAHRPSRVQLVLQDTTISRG
For the molecule `Cc1ccc(/C=C/C(=O)O)cc1S(=O)(=O)N1CCCc2ccccc21`, the inhibition (commonly the change of the read-out against control, counted positive when it falls) is 9.5%. For `CCOc1cccc(OCCNC2CCCC2)c1`, the inhibition was -14.7%. With `COC(=O)C1=C(C)N(Cc2cccnc2)C(=O)C1` the figure was -5.2%; with `Cc1ccccc1C(=O)NC(=S)NCc1ccccc1`, 2.5%. As for `Cc1sc2nc(CSc3nc4ccccc4c(=O)n3CCCN3CCOCC3)[nH]c(=O)c2c1C`, the figure is 89.7% (active). As for `Cc1ccccc1N1CCN(C(=O)C2CCC(=O)N(C3CCCC3)C2)CC1` (configuration not stated), the inhibition was 5.6%. With `CC(C)=CC(=O)OCc1csc(CC(=O)Nc2ccccc2C)n1`, the inhibition is 8.4%. With `Cc1cc(C2(c3ccc(O)c(C)c3)C(=O)Nc3ccccc32)ccc1O`, the inhibition is 5%.

`CCc1ccc2oc(C(=O)NC3CCS(=O)(=O)C3)cc(=O)c2c1` (configuration not stated): the inhibition is 0.2%.

In the case of `Nc1nc(C23CC4CC(CC(C4)C2)C3)cs1`, the inhibition is 24.8%.

Turning to `O=C(CSC1=NCCS1)Nc1cccc(F)c1`, the inhibition was -2.2%. As for `CSc1nc2ccc(S(=O)(=O)N3CCCCC3)cc2s1`, the figure is 10.7%. As for `CCCn1cc(S(=O)(=O)c2ccccc2)c(=O)c2cc(F)c(N3CCN(C)CC3)cc21`, the inhibition was 7.5%. As for `C/C(=C\c1ccccc1)C(=O)NCCCn1ccnc1`, the figure is 9.4%. As to `Cc1nc(N2CCN(S(=O)(=O)c3ccccc3)CC2)c2c3c(sc2n1)CC(C)CC3` (configuration not stated), the inhibition was 14.2%.

As for `Oc1ccccc1/C=N/n1cnnc1`, the inhibition is -8.4%. In the case of `COc1ccccc1NC(=O)COc1ccc2c(c1)OCO2`, the inhibition was 19%. On to `O=c1[nH]ncn1-c1ccccc1`, for which the inhibition is 0.1%.

On to `O=C1NC(=O)N(Cc2ccccc2F)C1=O`, for which the inhibition was -13.9%. With `O=C(CN(c1ccc(Cl)cc1)S(=O)(=O)c1ccc(Cl)c([N+](=O)[O-])c1)NCCc1ccccc1` the figure was 5.1%; with `Cc1ccc(OC(=O)c2ccc(N3CCOCC3)c([N+](=O)[O-])c2)cc1`, 2.8%. As for `O=C(O)c1ccc(NC(=S)NC(=O)c2cccc(COc3ccccc3)c2)cc1`, the figure is -20.3%; as for `CCn1c(SCC(N)=O)nc2c1c(=O)n(C)c(=O)n2C`, -11%. For `CNC(=S)NC1(C)CCS(=O)(=O)C1` (configuration not stated), the inhibition was -1.4%. As for `CC(=O)Nc1cccc(C(=O)OCC(=O)c2ccccc2Cl)c1`, the inhibition is -0.6%. As for `COC(=O)c1sccc1NC(=S)N1CCCCC1`, the figure is -4.6%.

Take `c1ccc(CNc2nc(NCc3ccccc3)c3ccccc3n2)cc1`: the inhibition is 72% (active).

Regarding `Cc1cccc(C2(c3cccc(C)c3)OC(=O)c3ccccc32)c1`, the inhibition was 10.5%. Regarding `COc1ccccc1NC(=O)CCN1CC(C)OC(C)C1` (configuration not stated), the inhibition was 3.2%. Regarding `COC(=O)c1ccc(C#Cc2ccccc2)o1`, the inhibition was -12.1%. As for `COC(CNC(=O)c1ccc(CS(=O)(=O)c2ccc(Br)cc2)o1)OC`, the figure is -14.8%; as for `CCCC(=O)Nc1nc(C)c(C(C)=O)s1`, -16%; as for `Cc1oc(-c2cccc(Cl)c2)nc1CS(=O)(=O)CC(=O)NCCN1CCOCC1`, -0.5%. As for `CC1(C)OC(=CC=Nc2ccc(Cl)cc2)OC1(C)C`, the figure is -0.4%; as for `O=C1N=C(N2CCOCC2)S/C1=C\c1ccc(-c2ccccc2Cl)o1`, -0.9%; as for `Cc1c([C@H]2[C@@H](CC#N)C2(C)C)c2ccccc2n1C`, -0.3%. `O=C1NCCN(Cc2ccoc2)C1CC(=O)N(CCO)Cc1ccccc1` (configuration not stated): the inhibition was 1.1%. With `CCCCCCOc1ccc(OCC(O)CN2C(=O)NC(C)(C)C2=O)cc1` (configuration not stated) the figure was -5.4%. As for `Cc1ccc(SCC(=O)N(C)C2CCS(=O)(=O)C2)cc1` (configuration not stated), the figure is -5.3%. With `Cc1cc(C)cc(Oc2cc(NC(=O)c3cn(C)nc3C)cc([N+](=O)[O-])c2)c1` the figure was -5.3%. For `O=C(Nc1ccc(F)cc1F)c1c(C(F)(F)F)ccnc1Oc1cccc(C(F)(F)F)c1`, the inhibition is 6.9%. With `COc1ccc2oc(=O)c(C(=O)N3CCN(c4ccc(F)cc4)CC3)cc2c1` the figure was 4.2%. As for `Cc1ccc(S(=O)(=O)N2CCCCC2)cc1NC(=O)COC(=O)C1CC2C=CC1C2` (configuration not stated), the figure is -2.7%. As for `Cc1ccc(NC(=O)Nc2cnccn2)c(C)c1`, the figure is 1.4%; as for `O=C(NCc1ccccc1Cl)c1ccc2c(c1)SC1=NS(=O)(=O)CCN12`, -9.3%. Turning to `Clc1ccc(-c2nnnn2-c2ccc(Cl)cc2)cc1`, the inhibition was 7.1%. With `CC(C)N=C(NS(=O)(=O)c1ccccc1)C(Cl)(Cl)Cl` the figure was 52.5%; with `O=C(CC12CC3CC(CC(C3)C1)C2)Nc1ccc(C(=O)O)cc1`, -2.4%.

As for `CC12CCC(C(=O)N(Cc3ccccc3)Cc3ccccc3)(OC1=O)C2(C)C` (configuration not stated), the inhibition is 3.1%.

On to `COc1ccc(S(=O)(=O)NN(C)C)cc1N(C)S(=O)(=O)c1ccc(Cl)cc1`, for which the inhibition was 9.7%. As for `COC(=O)c1cccc(S(=O)(=O)N2CCC(c3nc4ccccc4o3)CC2)c1`, the figure is 4.8%; as for `CC(=O)Oc1ccc2ccccc2c1C(NC(=O)Cc1ccccc1)c1ccc(Cl)cc1` (configuration not stated), 3.5%; as for `CCCCN(CC)C(=O)CSc1nc2c(sc(=S)n2-c2ccc(OCC)cc2)c(=O)[nH]1`, 6.8%. As for `COc1ccc(C)cc1Nc1n[n+](-c2ccccc2)c(-c2ccc(SC)cc2)s1`, the inhibition is 4.4%. On to `CCCCOc1ccccc1NC(=O)c1ccco1`, for which the inhibition is 13.2%.

As for `CCOc1ccccc1NC(=O)NC1(C(=O)NCc2cccnc2)CCCCC1`, the inhibition was 3.3%. With `O=C(NC12CC3CC(CC(C3)C1)C2)c1ccc(-c2ccc(Br)cc2)o1` the figure was 63.8% (active). With `O=C1Nc2ccccc2N(O)N1c1ccc(S(=O)(=O)N2CCCCCC2)cc1` the figure was 7.8%; with `COc1ccc(C(=O)OCC(=O)NC2CCCC2)c(OC)c1OC`, 3.7%. As for `O=C(COc1ccc(Cl)cc1Cl)Nc1ccc(S(=O)(=O)NC2=NCCCCC2)cc1`, the figure is 3.6%; as for `CN(C)CC(C)(C)CNS(=O)(=O)c1ccc(Cl)s1`, 2.9%.

`O=C(O)CSc1nc2ccccc2n1-c1ccccc1`: the inhibition is 6.1%. As for `O=C(O)CN1C(=O)/C(=C/c2ccc(SCc3ccccc3)o2)SC1=S`, the figure is 4.7%; as for `COc1ccc(C2c3c(oc4ccc(C)cc4c3=O)C(=O)N2c2cc(C)ccn2)cc1OC` (configuration not stated), 86.9% (active). With `COc1ccc(/C=C(\C#N)C(=O)NC(C)c2ccccc2)cc1O` (configuration not stated) the figure was 4.5%; with `COc1ccc(CNc2nc3c(c(C(F)(F)F)n2)CCCCC3)cc1`, 13.2%. As for `c1cc2c3c(cccc3c1)C(N1CCCCC1)=N2`, the figure is 3.4%; as for `CCN1CC2=C(OC(N)=C(C#N)C2c2ccccc2)/C(=C\c2ccccc2)C1` (configuration not stated), 3.6%; as for `c1coc(CN(Cc2cccs2)Cc2nnnn2C2CCCCC2)c1`, 25.9%. Regarding `N[C@@H](Cc1ccc(O)c(I)c1)C(=O)O`, the inhibition is 8.6%. With `CN1Cc2c(N3CCOCC3)nc3sc(C(=O)c4ccccc4)c(N)c3c2CC1(C)C` the figure was 1.2%; with `N#C/C(=C\c1ccc(N2CCOCC2)o1)C(=O)Nc1ccc(O)cc1`, -2.9%. With `CN1CC2(C)CN(C(c3ccccc3)c3ccccc3)CC(C)(C1)C2O` (configuration not stated) the figure was 5.6%; with `O=C(/C=C/c1ccco1)NC(=S)Nc1ccccc1N1CCCC1`, 23%. With `O=C(CN1CCN(C(=O)c2ccco2)CC1)Nc1ccc(F)cc1F` the figure was 10.4%. As for `CCOC(=O)c1c(CSC(=N)N)n(-c2ccc(Br)cc2)c2cc(Br)c(OC(C)=O)cc12`, the inhibition is 89.3% (active). On to `CC(Nc1c([N+](=O)[O-])c(=O)oc2ccccc12)c1ccccc1` (configuration not stated), for which the inhibition is 10.5%. With `CN(C)c1nccc(N(Cc2ccccc2)Cc2ccccc2)c1C#N` the figure was 49.1%; with `Nn1c(CSc2nc3ccccc3o2)nnc1CSc1nc2ccccc2o1`, 2.1%; with `Cc1cc(SCC(=O)N/N=C/c2ccc(O)cc2O)nc2ccccc12`, 13.8%. As for `CC(C)NC(=O)C(=O)c1cn(C)c2ccccc12`, the figure is -10.8%; as for `O=C(Cn1c(=O)c(=O)n(Cc2ccccc2)c2ccc(Cl)cc21)Nc1cccc(F)c1`, -4.5%. As for `Cc1ccc(C(c2nnnn2C2CCCCC2)N2CCc3ccccc32)cc1` (configuration not stated), the figure is 4.6%; as for `CC(=O)C1=C(C)NC(SCC(=O)c2ccccc2)=C(C#N)C1c1ccco1` (configuration not stated), 16.3%; as for `CCOC(=O)C1CCCN(C(=O)C2CCC(CNS(=O)(=O)c3ccc(NC(C)=O)cc3)CC2)C1` (configuration not stated), -10.7%. In the case of `CCS(=O)(=O)c1ccc(-c2csc(-c3ccccc3)n2)c(Cl)c1Cl`, the inhibition is 31.4%. As for `CCCCn1c(-c2nn(C)cc2Cl)n[nH]c1=S`, the figure is 2.5%; as for `COc1ccc(-c2cn[nH]c2-c2ccc(OCC(=O)NN)cc2O)cc1`, -13.4%. As to `Oc1ccc(-c2c(-c3ccsc3)sc3ccccc23)cc1`, the inhibition was 6.5%. With `COc1ccc(-c2c(-c3ccc(OCC(=O)NN)cc3O)n[nH]c2C)cc1` the figure was -11.9%; with `CC(C)CNC(=O)CC(c1ccccc1)c1ccccc1`, -4.4%; with `O=C1CC(SC(=Nc2ccccc2)Nc2ccccc2)C(=O)N1c1ccc(Cl)c(Cl)c1` (configuration not stated), 72.2% (active).

On to `Nc1ccc(N2CCCCC2)c(S(=O)(=O)Nc2ccc(Cl)cc2)c1`, for which the inhibition was 16.6%.

Turning to `Cc1nnc(-c2cccc(Br)c2)c2cn(-c3ccccc3)nc12`, the inhibition was 9.1%. As for `COc1ccc(-c2csc3ncnc(Oc4cccc5ccc(C)nc45)c23)cc1`, the figure is 7.8%. For `CCOc1ccccc1NC(=O)Nc1ccc(Br)cn1`, the inhibition is 13.3%.

For the molecule `O=C1NC2(CCCCCC2)N=C1c1ccc(Br)cc1`, the inhibition is 2.5%.
